Inconclusive results are not listed. Calls come from the whole dose curve; as a rule, active = well fitted activation curve with a large enough effect; inconclusive = small, poorly fitted or top-dose-only effect; inactive = no such curve, though single readings can be large or run the other way.
assay: qHTS Assay for Rab9 Promoter Activators: Hit Validation Using Renilla Luciferase Read-Out for Rab9; details: Huh7 Rab9 promoter Renilla luciferase reporter, 24 h; series mostly up to 76.9 µM; activation, negative = inhibition: at the top concentration; note: % of control where 0% means no effect
In short: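 Huh7 cells stably carrying promoter-luciferase reporter, exposed to compound for 24 h at 37 deg C. Luminescence read 10 min after adding luciferase detection reagent at room temperature.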

activation, negative = inhibition, inactive:
CC1(C)CC(=O)c2c(O)c(-c3ccccc3)c(=O)n(-c3ccccc3)c2C1 0.198%
CCOC(=O)CSc1nc2cc3c(cc2cc1C#N)OCO3 6.17%
O=C(NCCc1ccccc1)c1cc2ncc(Br)cn2n1 1.2%
O=C(CCS(=O)(=O)c1ccccc1)Nc1ccc(-c2nc3ccccc3s2)cc1 4.91%
Cc1ccc2c(c1)sc1nc(=O)n(-c3ccccc3)c(=O)n12 -16.2%
CCOC(=O)c1csc(COc2ccc(OC)cc2)n1 -3.06%
O=[N+]([O-])c1cnccc1Nc1ccc(F)cc1 -17.4%
Cc1ccc(C(=O)NC2CCN(CC(=O)Nc3c(C)cc(C)cc3C)CC2)cc1 -10.1%
Cc1ccc(NC(=O)NC(=O)c2ccccc2)cc1F 3.8%
CN(C)C(=O)[C@H]1C[C@H]1[C@@H](O)[C@H](CO)NC(=O)[C@H](COCc1ccccc1)NC(=O)OC(C)(C)C -3.65%
O=C(CN1C(=O)COc2ccc(Cl)cc21)NCC1CCCO1 (stereo not drawn) 9.31%
CCOc1cc(C2C(C#N)=C(N)Oc3n[nH]c(C)c32)ccc1OCCN1CCOCC1 (stereo not drawn) 4.94%
CCCC(C)NC(=O)c1ccc(OCc2ccc(Cl)cc2)c(OC)c1 (stereo not drawn) -18.8%
CC(=O)c1cccc(NC(=O)N2CCOCC2)c1 -2.63%
Cc1cc(C)cc(N(CC(=O)NC2CCCC2)C(=O)CNC(=O)c2ccco2)c1 -9.62%
COc1ccc(-c2csc(Nc3ncccn3)n2)cc1C 5.13%
Cc1[nH]n(-c2cccc3ccccc23)c(=O)c1/C=N/c1sc2c(c1C#N)CCC2 -5.17%
N#CC/C(N)=N/NC(=O)CCCNc1ncc(C(F)(F)F)cc1Cl -11.4%

From PubChem BioAssay AID624116 (National Center for Advancing Translational Sciences (NCATS), 2012)
